Data on 17 compounds can be found in PubChem BioAssay (NCATS).

Records with an inconclusive call do not appear. Calls of active or inactive are those of the source. Unless noted, calls follow the shape of the dose curve; as a rule, active = well fitted curve in the direction sought with a large enough effect; inconclusive = small, poorly fitted or top-dose-only effect, or another doubt; inactive = no such curve, though single readings can be large; an effect the other way counts as inactive or inconclusive.

Assay [1] deals with D(1A) dopamine receptor (Homo sapiens) (UniProt P21728). As to the kind of experiment: HTS Assay for Allosteric Agonists of the Human D1 Dopamine Receptor: Primary Screen for Potentiators (AID 488982). Also: 0% is about no effect. The gist of the method: (§1)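 Tetracycline-induced HEK293 T-REx cells force-coupled to calcium signalling were incubated overnight at 30 C and dye-loaded at room temperature. Calcium flux over 180 s after compound addition flagged agonists; a further 180 s read after EC20 dopamine flagged potentiators.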
Chain of D(1A) dopamine receptor (Homo sapiens) (P21728 whole entry, looked up): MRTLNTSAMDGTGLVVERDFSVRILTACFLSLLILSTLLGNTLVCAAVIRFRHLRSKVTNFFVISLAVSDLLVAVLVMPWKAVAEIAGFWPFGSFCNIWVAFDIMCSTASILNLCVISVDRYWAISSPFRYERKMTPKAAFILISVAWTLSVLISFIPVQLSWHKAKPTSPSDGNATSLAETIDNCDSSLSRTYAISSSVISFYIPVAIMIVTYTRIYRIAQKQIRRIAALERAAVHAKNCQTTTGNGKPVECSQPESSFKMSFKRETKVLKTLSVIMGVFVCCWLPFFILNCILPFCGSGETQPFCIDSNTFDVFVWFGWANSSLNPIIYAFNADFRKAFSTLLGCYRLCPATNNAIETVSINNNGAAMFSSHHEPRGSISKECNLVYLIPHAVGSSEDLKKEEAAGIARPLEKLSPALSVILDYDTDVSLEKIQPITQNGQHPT

The target is the same in assay [2]. Briefly: HTS Assay for Allosteric Agonists of the Human D1 Dopamine Receptor: Primary Screen for Antagonists (AID 488983).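 Also: calcium flux response to an EC80 dopamine challenge measured with no-wash dye; nearly all actives have a fitted effect of over 65% in size.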 Also: potency is read from the fitted curve at half-maximal effect. The gist of the method: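 Screening of inducible HEK293 T-REx D1 cells: compound first, EC80 dopamine 180 s later, each phase read kinetically for calcium over 180 s.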
The nature of assay [3]: Validation screen for small molecules that induce genotoxicity in human embryonic kidney (HEK293T) cells expressing luciferase-tagged ELG1 (AID 493106). Also: potency is read from the fitted curve at half-maximal effect. The gist of the method:
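Reporter-gene quantitative HTS in HEK293T cells carrying luciferase-tagged ELG1, whose level climbs under genotoxic stress. Compound exposure lasts 16 hr at 37 °C before luciferase detection.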

For assay [4], the target named is ATPase family AAA domain-containing protein 5 (Homo sapiens) (UniProt Q96QE3). As to the kind of experiment: Validation screen for small molecules that inhibit ELG1-dependent DNA repair in human embryonic kidney (HEK293T) cells expressing luciferase-tagged ELG1 (AID 493107). Also: nearly all actives have a fitted effect of over 70% in size. Also: potency is read from the fitted curve at half-maximal effect. The gist of the method:
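Quantitative HTS in HEK293T cells carrying luciferase-tagged ELG1, stimulated with 5-fluorouridine alongside compound for 16 hr. Loss of luciferase signal marks inhibition of ELG1 response.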

Assay [5] is described as follows: qHTS for Inhibitors of Cell Surface uPA Generation: Validation Assay (AID 493164).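 Also: RAW 264.7 macrophage cells exposed to compound for 18 h; 0% is about no effect.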 The gist of the method:
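RAW 264.7, 4000 cells/well, o/n plating; cpd 7-pt 1:5 dilution 2.45 nM–38.3 uM final; 18 h, 37 C/5% CO2; ATP-Lite, 5 s luminescence exposure.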
Background: Quantitative high-throughput screening tests each substance at several concentrations.

Assay [6] addresses Peptidyl-prolyl cis-trans isomerase NIMA-interacting 1 (Homo sapiens) (UniProt Q13526). Briefly: qHTS Validation Assay to Find Inhibitors of Pin1 (AID 504536; active = well fitted inhibition curve with a large enough effect in the polarisation, with a control signal flat, not every such curve was filed as active; the % refers to the polarisation; also: potency is read from the fitted curve at half-maximal effect). The gist of the method: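 Fluorescence polarization competition: compounds (titration) displace HiFluor-488-labeled Pin1-1b peptide from Pin1 (0.3 uM final) in pH 7.5 HEPES buffer with DTT, 10 min at room temperature; %Activity normalized to no-enzyme wells, curves fitted.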

The target in assay [7] is Phosphoglycerate kinase, glycosomal (Trypanosoma brucei brucei) (UniProt P07378). As to the kind of experiment: qHTS Validation Assay to Find Inhibitors of Phosphoglycerate Kinase (AID 504547).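 Also: control wells lack PGK and mark full inhibition.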 The gist of the method:
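Substrate/PGK mix plus compound; reaction started with GAPDH (100nM final) to form 1,3-BPG; 60 min RT; Kinase-Glo Plus 10 min; luminescence. TEA 100mM pH 7.6, MgCl2 5mM, Tween-20 0.01%.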

The target in assay [8] is phosphoglycerate mutase (Leishmania major) (UniProt Q4Q090). As to the kind of experiment: qHTS Validation Assay to Find Inhibitors of Phosphoglycerate Mutase (AID 504548). Also: potency is read from the fitted curve at half-maximal effect. Particulars: Potency: inhibition qHTS. The gist of the method: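 Inhibition of L. major PGAM was assessed by Kinase-GloPlus luminescence following a 45-minute room-temperature reaction with enzyme at 1.25nM final.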
Chain of phosphoglycerate mutase (Leishmania major) (Q4Q090 1-553): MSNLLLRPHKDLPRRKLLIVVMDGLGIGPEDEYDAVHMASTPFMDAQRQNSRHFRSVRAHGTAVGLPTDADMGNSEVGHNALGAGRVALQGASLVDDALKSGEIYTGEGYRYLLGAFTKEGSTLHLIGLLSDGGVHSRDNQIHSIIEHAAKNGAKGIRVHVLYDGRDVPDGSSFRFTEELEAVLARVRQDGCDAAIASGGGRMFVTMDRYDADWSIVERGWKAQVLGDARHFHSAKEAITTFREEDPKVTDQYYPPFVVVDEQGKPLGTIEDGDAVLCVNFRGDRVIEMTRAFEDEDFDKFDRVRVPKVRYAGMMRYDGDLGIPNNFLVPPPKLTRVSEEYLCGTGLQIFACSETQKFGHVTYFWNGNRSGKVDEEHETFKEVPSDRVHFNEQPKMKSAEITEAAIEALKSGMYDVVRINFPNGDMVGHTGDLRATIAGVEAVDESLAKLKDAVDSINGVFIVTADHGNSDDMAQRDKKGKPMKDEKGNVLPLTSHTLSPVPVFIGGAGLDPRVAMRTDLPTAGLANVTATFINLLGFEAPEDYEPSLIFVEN

Assay [9] addresses Ubiquitin carboxyl-terminal hydrolase 1 (Homo sapiens) (UniProt O94782). Briefly: Inhibitors of USP1/UAF1: Pilot qHTS (AID 504865). Also: nearly all actives have a fitted effect of over 35% in size. Also: potency is read from the fitted curve at half-maximal effect. The gist of the method:
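USP1/UAF1 complex at 1 nM preincubated 15 min at room temperature with compound, then Ub-Rho substrate added at 150 nM final. Fluorescence (480/540 nm) read kinetically in 50 mM HEPES pH 7.8, 0.5 mM EDTA, 1 mM TCEP, 0.1 mg/ml BSA, 0.01% Tween-20.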

A short description of assay [10]: qHTS for Inhibitors of ATXN expression: Validation of Cytotoxic Assay (AID 588349).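 Also: cells exposed to compound for 72 hr; % is scaled to controls: 0 for no effect and ±100 for the full control effect.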 The gist of the method: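 HEK293, compound dose series, 72 hr / 37 degrees C; viability via CellTiter Glo (intracellular ATP).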
The nature of assay [11]: qHTS for Inhibitors of ATXN expression: Validation (AID 588378). Also: nearly all actives have a fitted effect of over 75% in size. Also: potency is read from the fitted curve at half-maximal effect. The gist of the method: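 HEK293 cells carrying ATXN2-firefly luciferase reporter, treated with compound 24 h at 37 °C. Viability read first by CellTiter-Fluor (405/525 nm), then reporter expression by Bright-Glo luminescence; controls were a known ATXN2 expression inhibitor and a luciferase inhibitor.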
In assay [12] the target is D(1A) dopamine receptor (Homo sapiens) (UniProt P21728). As to the kind of experiment: HTS Assay for Allosteric Agonists of the Human D1 Dopamine Receptor: Primary Screen for Agonists (AID 488981). Also: potency is read from the fitted curve at half-maximal effect. The gist of the method: as §1
Assay [13] can be described thus: Nrf2 qHTS screen for inhibitors: Validation (AID 493153; active = well fitted inhibition curve with a large enough effect in the main read-out, with a control signal flat, not every such curve was filed as active). Particulars: Potency: luciferase luminescence; viability change: measured here: cytotoxicity max response. The gist of the method:
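Dose-response validation uses reporter A549 cells with firefly luciferase under an antioxidant response element. Compounds stay on cells 18-24 h at 37°C, and luminescence indicates Nrf2-driven transcription.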

In assay [14] the target is ATP-dependent 6-phosphofructokinase (Trypanosoma brucei brucei) (UniProt O15648). Briefly: qHTS Assay to Find Inhibitors of T. brucei phosphofructokinase: hit validation (AID 492961).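 Also: luminescence reports ADP formed as PFK phosphorylates fructose-6-phosphate with ATP; series mostly up to about 51 µM; % is scaled to controls: 0 for no effect and ±100 for the full control effect.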 The gist of the method:
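Percent activity derived from corrected luminescence, normalized between 0x and 1x enzyme controls, then fitted to concentration-response curves. Conditions: 1.25 nM PFK, 0.1 mM ATP, 0.5 mM F6P, 45 min RT.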

Assay [15] addresses Galactokinase (Homo sapiens) (UniProt P51570). Briefly: qHTS Validation Assay for Inhibitors of Human Galactokinase (GALK) (AID 493189). Also: 0% is about no effect. The gist of the method: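 GALK (5 nM) with 35 uM ATP and 100 uM galactose in HEPES pH 8.0 with MgCl2, NaCl, DTT and BSA. Reaction ran 1 h at room temperature. Residual ATP read by Kinase-Glo Plus luminescence.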
Assay [16] is described as follows: Validation screen for small molecules that induce DNA re-replication in SW480 colon adenocarcinoma cells (AID 504364). Also: 0% is about no effect. The gist of the method: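 Cells are treated 48 hr with test compound, stained 40 min with Hoechst at 37 C, and scanned for nuclear fluorescence; compounds inducing re-replication increase nuclei with elevated intensity.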

Chain of Ubiquitin carboxyl-terminal hydrolase 1 (Homo sapiens) (O94782 whole entry, looked up): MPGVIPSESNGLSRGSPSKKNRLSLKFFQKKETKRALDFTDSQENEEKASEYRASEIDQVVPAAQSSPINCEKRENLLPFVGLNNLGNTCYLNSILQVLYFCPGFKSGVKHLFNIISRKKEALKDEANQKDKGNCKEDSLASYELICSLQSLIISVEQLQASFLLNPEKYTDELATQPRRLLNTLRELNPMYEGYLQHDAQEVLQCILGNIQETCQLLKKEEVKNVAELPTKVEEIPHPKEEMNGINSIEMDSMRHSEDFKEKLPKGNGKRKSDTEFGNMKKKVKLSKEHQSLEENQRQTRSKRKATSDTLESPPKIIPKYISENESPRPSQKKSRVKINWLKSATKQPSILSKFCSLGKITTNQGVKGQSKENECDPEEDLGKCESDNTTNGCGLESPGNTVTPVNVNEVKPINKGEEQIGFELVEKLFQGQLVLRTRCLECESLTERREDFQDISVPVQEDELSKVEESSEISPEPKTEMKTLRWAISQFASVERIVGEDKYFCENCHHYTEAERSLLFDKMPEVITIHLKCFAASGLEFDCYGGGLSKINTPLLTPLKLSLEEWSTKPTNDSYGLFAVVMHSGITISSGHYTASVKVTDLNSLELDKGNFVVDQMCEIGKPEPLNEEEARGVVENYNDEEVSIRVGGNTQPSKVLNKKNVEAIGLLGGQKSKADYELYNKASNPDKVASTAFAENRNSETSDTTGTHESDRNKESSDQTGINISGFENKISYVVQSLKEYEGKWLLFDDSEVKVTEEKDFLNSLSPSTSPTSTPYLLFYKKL
Chain of Phosphoglycerate kinase, glycosomal (Trypanosoma brucei brucei) (P07378 whole entry, looked up): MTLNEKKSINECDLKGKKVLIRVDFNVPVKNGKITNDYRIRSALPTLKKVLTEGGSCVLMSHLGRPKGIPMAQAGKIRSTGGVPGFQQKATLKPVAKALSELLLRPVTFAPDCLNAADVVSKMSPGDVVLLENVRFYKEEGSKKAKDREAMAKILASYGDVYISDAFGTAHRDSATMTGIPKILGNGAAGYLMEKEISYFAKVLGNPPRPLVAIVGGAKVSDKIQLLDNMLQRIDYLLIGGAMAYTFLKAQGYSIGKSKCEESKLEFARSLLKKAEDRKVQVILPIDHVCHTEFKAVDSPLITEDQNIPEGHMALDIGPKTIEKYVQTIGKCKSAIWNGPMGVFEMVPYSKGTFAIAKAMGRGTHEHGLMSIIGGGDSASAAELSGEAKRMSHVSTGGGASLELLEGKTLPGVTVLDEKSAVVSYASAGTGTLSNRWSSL
Chain of ATPase family AAA domain-containing protein 5 (Homo sapiens) (Q96QE3 whole entry, looked up, the tested form may be a part): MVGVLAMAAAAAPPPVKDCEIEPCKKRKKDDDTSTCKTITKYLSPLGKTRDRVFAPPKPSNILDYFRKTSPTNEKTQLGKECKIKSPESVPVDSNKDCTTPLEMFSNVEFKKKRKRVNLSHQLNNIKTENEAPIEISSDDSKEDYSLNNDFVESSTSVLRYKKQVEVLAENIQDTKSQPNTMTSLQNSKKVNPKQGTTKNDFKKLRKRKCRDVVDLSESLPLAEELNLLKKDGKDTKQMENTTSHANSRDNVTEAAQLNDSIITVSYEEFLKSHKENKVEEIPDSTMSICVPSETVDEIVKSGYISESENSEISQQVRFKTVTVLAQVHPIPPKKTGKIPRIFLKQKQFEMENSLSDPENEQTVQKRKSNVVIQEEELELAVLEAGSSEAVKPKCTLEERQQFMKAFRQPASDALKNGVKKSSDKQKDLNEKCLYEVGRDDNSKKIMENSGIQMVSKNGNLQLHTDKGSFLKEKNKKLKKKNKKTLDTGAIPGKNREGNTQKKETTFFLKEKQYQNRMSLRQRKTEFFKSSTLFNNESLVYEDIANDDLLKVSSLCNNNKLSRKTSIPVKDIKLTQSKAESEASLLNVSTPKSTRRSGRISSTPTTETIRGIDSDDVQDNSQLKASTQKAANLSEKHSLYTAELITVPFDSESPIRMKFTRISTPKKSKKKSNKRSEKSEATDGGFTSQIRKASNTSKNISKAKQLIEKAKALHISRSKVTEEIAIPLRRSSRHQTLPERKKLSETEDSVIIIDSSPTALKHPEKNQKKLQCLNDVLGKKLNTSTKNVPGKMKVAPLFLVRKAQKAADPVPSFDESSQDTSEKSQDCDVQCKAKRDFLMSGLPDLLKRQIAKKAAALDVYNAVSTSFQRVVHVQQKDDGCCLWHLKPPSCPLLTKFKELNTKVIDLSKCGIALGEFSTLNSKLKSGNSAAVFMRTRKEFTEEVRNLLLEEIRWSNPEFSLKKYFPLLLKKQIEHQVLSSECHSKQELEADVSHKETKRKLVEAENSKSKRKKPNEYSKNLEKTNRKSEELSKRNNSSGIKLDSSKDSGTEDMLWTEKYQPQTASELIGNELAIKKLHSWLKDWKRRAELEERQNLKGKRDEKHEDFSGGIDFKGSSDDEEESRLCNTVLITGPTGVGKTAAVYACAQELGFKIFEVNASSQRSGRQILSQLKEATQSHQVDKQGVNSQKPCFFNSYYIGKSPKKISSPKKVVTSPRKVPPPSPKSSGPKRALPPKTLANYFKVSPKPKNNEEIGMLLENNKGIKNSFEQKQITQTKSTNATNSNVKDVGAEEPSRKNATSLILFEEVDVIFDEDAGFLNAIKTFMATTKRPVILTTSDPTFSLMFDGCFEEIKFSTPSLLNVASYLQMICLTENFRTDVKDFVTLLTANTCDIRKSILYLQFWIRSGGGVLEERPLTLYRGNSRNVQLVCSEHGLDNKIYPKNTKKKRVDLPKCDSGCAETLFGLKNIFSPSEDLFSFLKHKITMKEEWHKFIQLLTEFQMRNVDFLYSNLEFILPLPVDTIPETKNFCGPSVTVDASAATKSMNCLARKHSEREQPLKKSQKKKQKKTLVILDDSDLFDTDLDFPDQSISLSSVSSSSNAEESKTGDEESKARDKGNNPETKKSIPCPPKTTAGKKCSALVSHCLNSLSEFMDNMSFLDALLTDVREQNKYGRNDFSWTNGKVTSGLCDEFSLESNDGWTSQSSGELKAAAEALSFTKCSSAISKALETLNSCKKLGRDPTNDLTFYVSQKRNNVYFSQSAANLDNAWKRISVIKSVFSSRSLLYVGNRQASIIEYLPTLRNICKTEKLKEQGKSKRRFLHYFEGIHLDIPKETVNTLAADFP
Chain of Peptidyl-prolyl cis-trans isomerase NIMA-interacting 1 (Homo sapiens) (Q13526 whole entry, looked up): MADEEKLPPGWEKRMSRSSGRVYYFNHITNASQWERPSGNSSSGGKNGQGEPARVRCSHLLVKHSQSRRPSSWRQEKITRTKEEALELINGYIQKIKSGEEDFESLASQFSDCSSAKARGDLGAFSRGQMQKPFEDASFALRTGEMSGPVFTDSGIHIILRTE
Chain of Galactokinase (Homo sapiens) (P51570 whole entry, looked up): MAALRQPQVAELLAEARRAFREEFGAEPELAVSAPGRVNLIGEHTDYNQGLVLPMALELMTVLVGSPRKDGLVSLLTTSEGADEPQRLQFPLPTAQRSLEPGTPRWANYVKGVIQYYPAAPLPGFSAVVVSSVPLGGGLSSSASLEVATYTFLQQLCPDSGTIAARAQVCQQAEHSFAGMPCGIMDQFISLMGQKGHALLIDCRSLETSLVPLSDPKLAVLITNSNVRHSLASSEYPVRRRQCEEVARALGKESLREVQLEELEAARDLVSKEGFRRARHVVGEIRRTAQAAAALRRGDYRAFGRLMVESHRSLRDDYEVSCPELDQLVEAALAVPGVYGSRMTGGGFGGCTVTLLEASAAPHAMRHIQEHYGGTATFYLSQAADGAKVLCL

With `CN(C)CCCc1cc(C(=O)Nc2ccc(-c3ccncc3)cc2)ccc1O`, the Potency result in assay [1], in [2], in [3], in [4], in assay [6] and in assay [7] was “inactive” throughout. The Potency entry in assay [8], in assay [9], in assay [10] and in assay [11] was “inactive” in each case. Also, in assay [5], the compound was called inactive.
As for `COc1cc(/C=C(\C#N)C(=O)Nc2nnc(C(F)(F)F)s2)ccc1OCc1ccc(C(F)(F)F)cc1C(F)(F)F`, the Potency entry in assay [12], in [1], in assay [2], in assay [8] and in assay [10] was “inactive” each time. In addition, the result in assay [5] was inactive. Further, the figures for the Potency in assay [6] and in assay [9] were 23.9 µM (active) and 50.1 µM (active), respectively.
In the case of `Nc1nc2c(nc(Br)n2C2OC3COP(=O)(O)O[C@@H]3C2O)c(=O)[nH]1` (stereo not given in full), the Potency entry in assay [12], in [1], in assay [2], in assay [3], in [4] and in assay [13] was “inactive” each time. The Potency entry in assay [6], in assay [7], in assay [8], in [9], in assay [10] and in assay [11] was “inactive” throughout. In [13], the viability change amounted to 2.34%.
As to `CC(O)C(O)[C@H]1CNc2nc(N)[nH]c(=O)c2N1` (stereo not given in full), the Potency result in assay [1], in [2], in assay [3], in assay [4], in assay [6] and in [7] was “inactive” throughout. Further, the Potency entry in [8], in assay [9] and in assay [11] was “inactive” throughout. In addition, the call in assay [14] and in assay [5] was inactive.
For the compound `CN1Cc2sccc2C(c2ccc(O)c(O)c2)C1` (stereo not given), the Potency entry in assay [1], in [3], in assay [4], in assay [13], in [6] and in [7] was “inactive” throughout. Besides, the Potency entry in [8], in assay [9] and in [11] was “inactive” each time. Also, the Potency in assay [2] is 0.355 µM (active). For the same compound, the viability change in assay [13] was 12.4%. The call in assay [5] was inactive.
As for `CSC(=N)N`, the Potency entry in assay [12], in assay [1], in assay [2], in assay [4], in [13] and in assay [15] was “inactive” throughout. Besides, the Potency entry in assay [16], in assay [6], in assay [7], in [8], in assay [9] and in assay [10] was “inactive” in each case. Also, the Potency result in [11] is “inactive”. In addition, the viability change in assay [13] was -21.7%. Further, the outcome in assay [5] was inactive.
`C[C@](Cc1ccc(O)c(O)c1)(NN)C(=O)O`: the Potency result in assay [12], in assay [2], in assay [3], in assay [4], in [13] and in assay [6] was “inactive” in each case. Moreover, the Potency result in [7], in assay [9], in assay [10] and in assay [11] was “inactive” in each case. For the same compound, the viability change in [13] was -1.27%. The compound was called inactive in [5].
For `CN1CCc2cc(Cl)c(O)cc2[C@@H](c2ccccc2)C1`, the Potency entry in [12], in assay [1], in assay [3], in assay [4], in [13] and in assay [6] was “inactive” each time. Also, the Potency result in assay [7], in assay [8], in assay [9] and in assay [11] was “inactive” each time. The viability change in assay [13] stood at 5.24%. Further, in assay [5], the call was inactive.
Regarding `NC[C@@H]1O[C@H](c2ccccc2)Cc2c1ccc(O)c2O`, the Potency entry in [12], in assay [1], in assay [3], in assay [4], in [13] and in assay [6] was “inactive” each time. Moreover, the Potency result in assay [7], in assay [8], in assay [9], in [10] and in assay [11] was “inactive” each time. Also, the viability change in [13] was -1.5%. For the same compound, in assay [5], the call was inactive.
For `O=C(O)CCC/C=C\C[C@@H]1[C@@H](/C=C/[C@H](O)C2Cc3ccccc3C2)[C@@H](F)C[C@@H]1O`, the Potency entry in [12], in assay [1], in assay [2], in assay [3], in assay [4] and in assay [6] was “inactive” in each case. In addition, the Potency entry in assay [8], in assay [9], in assay [10] and in assay [11] was “inactive” each time. Also, the compound was classed as inactive in [5].
With `CCCCCCCCCCC(C)(C)C(=O)Nc1c(OC)cc(OC)cc1OC`, the Potency result in assay [12], in [1], in [3], in assay [4], in assay [6] and in [7] was “inactive” each time. Further, the Potency result in assay [8], in assay [10] and in assay [11] was “inactive” throughout. Besides, the outcome in [5] was inactive. In addition, the Potency in assay [9] was 44.7 µM (active).
Regarding `CC[n+]1c(/C=C/C=C2/N(C)c3ccccc3C2(C)C)sc2ccccc21`, the Potency in assay [12] is 11.2 µM (active); in [4], 2.31 µM (active); in [8] it was 19 µM (active); in assay [9], 31.6 µM (active); in assay [11], 0.891 µM (active). For the same compound, the Potency result in [1] and in [2] was “inactive” in each case. Besides, in assay [5], the outcome was inactive.
With `CNCCc1cnc(CCC(c2ccccc2)c2ccccc2)[nH]1`, the Potency result in assay [1], in [2], in assay [3], in assay [4], in assay [6] and in [7] was “inactive” throughout. The Potency entry in assay [9] was “inactive”. Moreover, the result in assay [5] was inactive.
Take `CN1CC(O)C(O)C(O)C1CO` (stereo not given): the Potency entry in assay [12], in assay [1], in [2], in [4], in assay [13] and in assay [6] was “inactive” throughout. Besides, the Potency result in [7], in [8], in assay [9], in assay [10] and in [11] was “inactive” throughout. For the same compound, the viability change in [13] worked out at 2.46%. For the same compound, the outcome in assay [5] was inactive.
With `O=c1cc(-c2ccccc2F)[nH]c2cc3c(cc12)OCO3`, the Potency entry in [12], in assay [1], in assay [2], in assay [4], in assay [6] and in [7] was “inactive” throughout. The Potency result in [8], in assay [9] and in assay [11] was “inactive” throughout. Also, in assay [3], the Potency was 5.17 µM (active). In addition, the result in [5] was inactive.
Regarding `CCc1ccc2c(-c3cccc(Cl)c3)nc(=O)n(CC)c2n1`, the Potency result in [12], in assay [1], in [2], in [4], in assay [13] and in [6] was “inactive” in each case. Moreover, the Potency entry in assay [7], in [8], in [9], in [10] and in assay [11] was “inactive” each time. Besides, the viability change in [13] stood at 1.57%. In assay [5], the outcome was inactive.
Take `Brc1c(Br)c(Br)c2[nH]cnc2c1Br`: the Potency entry in assay [12], in [2], in assay [3], in [6], in [7] and in assay [9] was “inactive” throughout. Further, the Potency in [4] is 4.61 µM (active). Also, the call in [5] was inactive.
